# Reference: PubChem BioAssay (Tox21)
# Unmarked numbers belong to inactive results. Records with an inconclusive call do not appear. Where a call stands in place of a potency, no number is given. Activity calls are given as the source filed them. Unless noted, calls come from the whole dose curve; as a rule, active = well fitted curve in the direction sought with a large enough effect in the repeat runs; inconclusive = weak or mixed curves; inactive = no such curve, though single readings can be large; an effect the other way counts as inactive or inconclusive.
# Assays:
# [1] = target: Thyrotropin-releasing hormone receptor (Homo sapiens) (UniProt P34981); assay: qHTS assay to identify small molecule agonists of the thyrotropin-releasing hormone receptor (TRHR) signaling pathway (AID 1346891; calls by dose curve; note: series mostly up to about 58 µM)
# In short: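 Readout was intracellular calcium fluorescence in TRHR-Hek293 cells. Cells were incubated 18 h, dye-loaded 2 h at 37 °C, and treated with compound in agonist mode.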
# [2] = Human pregnane X receptor (PXR) small molecule agonists, qHTS cell viability counter screen (AID 1346977); note: nearly all actives have a fitted effect of over 50% in size; note: potency is the fitted concentration of half-maximal effect
# In short: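 In each well, the PXR reporter HepG2 line was checked for viability: CellTiter-Fluor reagent added 23hr post-dosing, fluorescence read after 1hr incubation at 37C.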
# [3] = Caspase-3/7 induction in HepG2 cells by small molecules, qHTS assay (AID 1346978); note: nearly all actives have a fitted effect of over 15% in size
# In short: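 Wild-type HepG2 cells (2,000/well) were settled 5 h at 37 C, 5% CO2, then exposed to compounds in DMSO for 17 h. Caspase-3/7 activity was read by luminescence 30 min after adding Caspase-Glo 3/7 reagent at room temperature.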
# [4] = Caspase-3/7 induction in CHO-K1 cells by small molecules, qHTS cell viability counter screen (AID 1346979); note: nearly all actives have a fitted effect of over 35% in size
# In short: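 Following a 5hr settling period, CHO-K1 cells at 1,500 per well received DMSO-dissolved compounds. Cell viability was quantified 16hr later by CellTiter-Fluor fluorescence, measured after 1hr with reagent at 37C.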
# [5] = Caspase-3/7 induction in CHO-K1 cells by small molecules, qHTS assay (AID 1346980); note: nearly all actives have a fitted effect of over 15% in size
# In short: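 Wild-type cells were seeded at 1,500 per well and settled 5 hr at 37 C, 5% CO2, then exposed to DMSO-dissolved compounds for 17 hr. Caspase-Glo 3/7 reagent was added, and luminescence was read after 30min at room temperature.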
# [6] = Caspase-3/7 induction in HepG2 cells by small molecules, qHTS cell viability counter screen (AID 1346981); note: series mostly up to about 92 µM; nearly all actives have a fitted effect of over 30% in size
# In short: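 Counter screen for cytotoxicity: HepG2 exposed 16 hr to compounds, then CellTiter-Fluor viability signal (fluorescence, 1 hr reagent incubation).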
# [7] = target: Nuclear receptor subfamily 1 group I member 2 (Rattus norvegicus) (UniProt Q9R1A7); assay: Rat pregnane X receptor (rPXR) activation by small molecules, qHTS assay (AID 1346983); conditions: rPXR luciferase reporter cells, One-Glo luminescence, 24 h; hits give high values; note: nearly all actives have a fitted effect of over 20% in size
# In short: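 Cell-based rPXR luciferase reporter assay, 2,000 cells per well, rested 5hr at 37 C before compound addition in DMSO, then 24 hr at 37 C. One-Glo reagent was added and luminescence read after 30 min at room temperature.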
# [8] = target: Nuclear receptor subfamily 1 group I member 2 (Homo sapiens) (UniProt O75469); assay: Human pregnane X receptor (PXR) small molecule agonists, qHTS assay (AID 1346982); note: nearly all actives have a fitted effect of over 35% in size; note: potency is the fitted concentration of half-maximal effect
# In short: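 Luminescence (ONE-Glo, 30 min RT) after 24 hr compound exposure of PXR-Luc HepG2 cells; cells rested 5 hr post-plating in 5% charcoal-stripped FBS medium.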
# [9] = target: Nuclear receptor subfamily 1 group I member 2 (Homo sapiens) (UniProt O75469); assay: Human pregnane X receptor (PXR) activation by small molecules, qHTS assay (AID 1346985); note: nearly all actives have a fitted effect of over 40% in size; note: potency is the fitted concentration of half-maximal effect
# In short: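 DPX-2 cells (HepG2 co-transfected with a PXR response element and a CYP3A4-promoter luciferase construct) were seeded at 2,000 per well, rested 5 hr at 37C, then exposed to DMSO-dissolved compounds for 24 hr. Activation was read as luciferase luminescence.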
# [10] = target: Nuclear receptor subfamily 1 group I member 2 (Homo sapiens) (UniProt O75469); assay: CYP3A4 induction through human pregnane X receptor (PXR) by small molecules, qHTS assay (AID 1346984); note: nearly all actives have a fitted effect of over 40% in size
# In short: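 DPX-2 reporter cells; 24h cpd, 37C; Luciferin-IPA 3uM final x3h; One-Glo 30 min RT; lumi read.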
# Sequence of Nuclear receptor subfamily 1 group I member 2 (Rattus norvegicus) (Q9R1A7 whole entry, looked up): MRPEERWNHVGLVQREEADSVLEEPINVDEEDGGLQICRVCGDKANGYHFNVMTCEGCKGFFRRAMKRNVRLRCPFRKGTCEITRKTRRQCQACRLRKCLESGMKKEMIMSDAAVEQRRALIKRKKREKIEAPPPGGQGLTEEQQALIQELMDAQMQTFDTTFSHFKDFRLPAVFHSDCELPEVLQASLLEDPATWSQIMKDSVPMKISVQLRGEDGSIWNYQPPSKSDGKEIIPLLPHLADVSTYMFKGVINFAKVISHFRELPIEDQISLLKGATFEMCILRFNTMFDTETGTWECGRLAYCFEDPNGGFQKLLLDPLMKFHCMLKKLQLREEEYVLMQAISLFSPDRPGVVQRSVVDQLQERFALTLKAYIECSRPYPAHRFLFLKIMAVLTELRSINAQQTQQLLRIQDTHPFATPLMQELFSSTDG
# Sequence of Thyrotropin-releasing hormone receptor (Homo sapiens) (P34981 whole entry, looked up): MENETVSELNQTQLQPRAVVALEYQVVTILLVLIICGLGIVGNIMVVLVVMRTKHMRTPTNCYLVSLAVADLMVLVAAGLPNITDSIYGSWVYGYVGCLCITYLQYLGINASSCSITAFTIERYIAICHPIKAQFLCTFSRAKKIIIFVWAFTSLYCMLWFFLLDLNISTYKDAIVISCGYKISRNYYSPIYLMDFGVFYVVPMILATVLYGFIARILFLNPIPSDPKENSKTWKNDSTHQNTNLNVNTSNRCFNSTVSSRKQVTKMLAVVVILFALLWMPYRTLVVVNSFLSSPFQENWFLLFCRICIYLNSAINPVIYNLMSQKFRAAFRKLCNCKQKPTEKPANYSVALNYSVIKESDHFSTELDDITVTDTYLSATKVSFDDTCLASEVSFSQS
# Sequence of Nuclear receptor subfamily 1 group I member 2 (Homo sapiens) (O75469 whole entry, looked up): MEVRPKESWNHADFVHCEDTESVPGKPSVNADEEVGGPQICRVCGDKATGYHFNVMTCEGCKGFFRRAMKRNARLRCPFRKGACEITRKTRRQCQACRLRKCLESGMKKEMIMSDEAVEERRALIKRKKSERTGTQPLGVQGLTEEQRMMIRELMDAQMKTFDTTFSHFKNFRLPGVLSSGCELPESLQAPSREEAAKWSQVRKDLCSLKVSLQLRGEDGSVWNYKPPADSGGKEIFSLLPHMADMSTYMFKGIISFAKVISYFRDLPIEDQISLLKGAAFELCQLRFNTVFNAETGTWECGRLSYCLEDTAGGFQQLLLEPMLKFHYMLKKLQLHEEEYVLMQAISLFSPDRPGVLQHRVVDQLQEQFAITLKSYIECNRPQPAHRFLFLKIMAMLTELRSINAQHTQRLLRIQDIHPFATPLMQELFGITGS
Structure (SMILES),outcome [1],Potency [2],Potency [3],Potency [4],outcome [5],Potency [6],max activation [7],Potency [8],Potency [9],Potency [10]
CCCN1CCCC[C@H]1C(=O)Nc1c(C)cccc1C,inactive,inactive,inactive,inactive,inactive,inactive,0.29%,,,
COC(=O)c1c(Cl)c(Cl)c(C(=O)OC)c(Cl)c1Cl,,inactive,inactive,inactive,inactive,inactive,,21.7 µM (active),,
N=C(N)c1ccc(OCCCOc2ccc(C(=N)N)cc2)cc1,,inactive,inactive,inactive,inactive,inactive,,inactive,,
CCSC(=O)N(CC(C)C)CC(C)C,,inactive,inactive,inactive,inactive,inactive,,inactive,,
CCOC(=O)C(=O)OCC,,inactive,inactive,inactive,inactive,inactive,,inactive,,
CCn1nc(C(=O)O)c(=O)c2cc3c(cc21)OCO3,,inactive,inactive,inactive,inactive,inactive,,,,
CCCCNC(=O)NCCCC,inactive,inactive,inactive,,,inactive,,inactive,,
NS(=O)(=O)c1ccccc1Cl,,inactive,inactive,inactive,inactive,inactive,,inactive,,
Oc1ccc(C2CNCCc3c2cc(O)c(O)c3Cl)cc1 (stereo not given),,inactive,inactive,inactive,inactive,inactive,,inactive,,
CCCCCSCCCCC,,inactive,inactive,inactive,inactive,inactive,,inactive,,
CCOC(=O)CCC(C)=O,,inactive,inactive,inactive,inactive,inactive,,inactive,,
COC(C)(C)CCCC(C)CC=O (stereo not given),inactive,inactive,inactive,,inactive,inactive,,inactive,,
CO/N=C(/C(=O)N[C@@H]1C(=O)N2C(C(=O)OCOC(=O)C(C)(C)C)=C(C)CS[C@H]12)c1csc(N)n1,,inactive,inactive,inactive,inactive,inactive,,inactive,,
C1CN(CCOCCN2CCOCC2)CCO1,,inactive,inactive,inactive,inactive,inactive,,inactive,,
CCOC(=O)CC(C)=O,,inactive,inactive,inactive,inactive,inactive,,,,
COc1cc(C(=O)N2CCCCCCC2)cc(OC)c1OC,inactive,inactive,inactive,inactive,inactive,inactive,-0.931%,,15.8 µM (active),
CCN(CC)CCNC(=O)c1cc(S(C)(=O)=O)ccc1OC,inactive,inactive,inactive,,inactive,inactive,-2.45%,inactive,inactive,inactive
NC(=O)Nc1ccccc1,,inactive,inactive,inactive,inactive,inactive,,inactive,,
CCCC(=O)O[C@]1(C(=O)CO)CC[C@H]2[C@@H]3CCC4=CC(=O)CC[C@]4(C)[C@H]3[C@@H](O)C[C@@]21C,inactive,inactive,inactive,inactive,inactive,inactive,8.95%,,inactive,inactive
CC(=O)OCC(=O)[C@@]1(O)CC[C@H]2[C@@H]3CCC4=CC(=O)CC[C@]4(C)[C@H]3C(=O)C[C@@]21C,,inactive,inactive,inactive,inactive,inactive,,inactive,,
NC(=O)c1ccc([N+](=O)[O-])cc1,,inactive,inactive,inactive,inactive,inactive,,inactive,,
N#Cc1ccc(C2CCCc3cncn32)cc1 (stereo not given),inactive,inactive,inactive,inactive,inactive,,,inactive,,
NC(=O)c1ccc(N)cc1,,inactive,inactive,inactive,inactive,inactive,,inactive,,
CC(C)=CCCC(C)CC(=O)O (stereo not given),inactive,inactive,inactive,,inactive,,,inactive,,
COc1ccc(CCN(C)CCCC(C#N)(c2cc(OC)c(OC)c(OC)c2)C(C)C)cc1OC (stereo not given),inactive,26.6 µM (active),inactive,inactive,inactive,,,4.73 µM (active),,
